Screen size: about 2,100 compounds; about 1,800 (86%) were called active. The set was probably picked from earlier hits. These entries were drawn from the full list. Values without a mark were called inactive. The rule behind the calls is not given here.
Experiment: counter-screen GFP chromophore formation inhibition, dose response, counter-screen, biochemical, fluorescence, homogeneous (AID 434968)
Settings: cell-free GFP chromophore formation

Structure (SMILES) | EC50
Cc1cccc(CS(=O)(=O)c2ncc(Cl)c(C(=O)Nc3ccc(F)cc3)n2)c1 | 2.65 µM (active)
Cc1ccsc1/C=N/NC(=O)Cc1cc(=O)[nH][nH]1 | 6.88 µM (active)
CC1=NN(Cc2ccccc2)C(=O)/C1=C/c1ccc(N(C)C)cc1 | 3.59 µM (active)
CCOC(=O)C1=C(c2ccc(OC)cc2)C(=O)c2ccccc2C1=O | 6.35 µM (active)
CCOc1c(Br)cc(/C=C2\C(=O)N(CCC#N)N=C2C)cc1OC | 3.7 µM (active)
O=C1/C(=C/c2ccc3c(c2)OCO3)CCC/C1=C\c1ccc2c(c1)OCO2 | > 38 µM
CC(CCn1cccn1)NC(=O)CCc1nnc(CCc2ccccc2)o1 (configuration not stated) | > 38 µM
CCCCOC(=O)CNc1nnc(SCC(=O)OCC)[nH]c1=O | 11.3 µM (active)
COC(=O)c1sc(-c2ccc(C(C)(C)C)cc2)cc1NC(=O)/C=C/C(=O)O | 4.26 µM (active)
C=CS(=O)c1sc(Cl)c(N2CCOCC2)c1[N+](=O)[O-] (configuration not stated) | 24.9 µM (active)
Cc1ccc(Nc2cc(C)nc3c(C)ccc([N+](=O)[O-])c23)cc1 | 12 µM (active)
CCOCC(=O)NCc1ccc2c(c1)cc(C)n2C | > 12 µM
Cc1ccc(NC(=O)c2cnc(SCC(=O)NCC3CCCO3)n(C)c2=O)cc1 (configuration not stated) | > 38 µM
COc1ccc(S(=O)(=O)/N=C2\C=C(NS(=O)(=O)c3ccccc3)C(=O)c3ccccc32)cc1 | 3.05 µM (active)
Cc1nc2ccccc2nc1N/N=C/c1ccc(O)cc1O | > 38 µM
CC(C)OC(=O)CN1C(=O)C(=O)c2ccccc21 | 22.5 µM (active)
COc1ccc2c(c1)C(=C(C#N)C#N)C(=O)N2CCc1ccccc1 | > 38 µM
Cc1cc2[nH]ncc2cc1NC(=S)NC(=O)c1ccccc1 | > 38 µM
CCOC(=O)c1c(C)[nH]c2c1-c1ccccc1C(=O)C2=O | 2.58 µM (active)
CN1CCc2nc(SC(C(=O)O)c3ccccc3)c(C#N)c(-c3cccs3)c2C1 (configuration not stated) | 31.1 µM (active)
CCOc1ccc(C(c2c(C)[nH][nH]c2=O)c2c(C)[nH][nH]c2=O)cc1OCC | 0.386 µM (active)
CCc1ccc(C2C(C#N)=C(N)Oc3n[nH]c(CC(=O)OC)c32)cc1 (configuration not stated) | 36.3 µM (active)
COc1cccc(/C=N/Nc2cc(C)nc(-c3ccccc3O)n2)c1O | > 38 µM
CCCc1[nH]nc2c1C(c1ccc(OC(=O)c3ccco3)cc1)C(C#N)=C(N)O2 (configuration not stated) | 25.1 µM (active)
Cc1nn(Cc2ccccc2)c2c1C(c1ccccc1)C(C#N)=C(N)O2 (configuration not stated) | 15.2 µM (active)
CCCCCCCCCCOC(=O)Cn1c(COc2cccc(OC)c2)[n+](C)c2ccccc21 | 10.4 µM (active)

Structure (SMILES) | EC50
O=C1NC(c2ccc(-c3ccccc3[N+](=O)[O-])o2)C(C(=O)c2ccc(Cl)cc2)C(O)(C(F)(F)F)N1 (configuration not stated) | 25.2 µM (active)
CCN(CC)c1ccc2oc(=O)c(C)nc2c1 | 13.6 µM (active)
COc1ccc(-c2[nH]nc3c2C(c2ccncc2)C(C#N)=C(N)O3)cc1 (configuration not stated) | 21.3 µM (active)
COc1ccc(/C=C2/C(=O)N(c3ccccc3)N=C2C)c(OC)c1 | 21.7 µM (active)
O=C(Cc1cc(=O)[nH][nH]1)N/N=C/c1ccccc1[N+](=O)[O-] | 10.3 µM (active)
O=C(Nc1ccccc1Cl)/C(Cl)=C(\Cl)S(=O)c1ccccc1 (configuration not stated) | 1.31 µM (active)
COc1ccc(C(=O)NC(=S)NNC(=O)CCc2ccccc2)cc1 | > 38 µM
NC1=NN(c2cccc(C(=O)O)c2)C(=O)C1 | 31.6 µM (active)
Cc1cc(C)n2nc(CNS(=O)(=O)c3c(F)c(F)c(F)c(F)c3F)nc2n1 | 10 µM (active)
COC(=O)CC1=NN(c2nc(C)cc(C)n2)C(=O)C1 | > 38 µM
Cc1oc2c(c1C(=O)N1CCOCC1)C(=O)c1ccccc1C2=O | 3.63 µM (active)
O=c1[nH]c2ccccc2n2c(-c3ccccc3)nnc12 | 26.2 µM (active)
O=C(O)CSc1c2c(nc3cc(C(=O)Nc4cccc(C(F)(F)F)c4)ccc13)CCCC2 | 15.6 µM (active)
CCCCCCCCCCOC(=O)Cn1c(COc2ccc(C)cc2)[n+](C)c2ccccc21 | 16.1 µM (active)
CC1(N2CCOCC2)CC2(O)C(=[N+]1[O-])CCc1nonc12 (configuration not stated) | 24.9 µM (active)
O=C(Oc1ccc(Br)cc1C(=S)N1CCOCC1)c1cccc([N+](=O)[O-])c1 | > 38 µM
O=C1CC(c2ccccc2)=NN1c1ccc([N+](=O)[O-])cc1 | 15.8 µM (active)
Cc1ccc(N(Cc2cc(=O)[nH]c3ccccc23)C(=O)CCl)cc1 | 0.148 µM (active)
CN(c1ccccc1)c1ccc([N+](=O)[O-])c2nonc12 | 20.3 µM (active)
COc1ccccc1-n1nnnc1S(=O)(=O)Cc1ccc(Cl)cc1 | 27.2 µM (active)
CCOC(=O)N1CCC(c2cc(=O)n(-c3ccccc3)[nH]2)CC1 | 7.17 µM (active)
CSc1nnc(NC(=O)c2nc(S(=O)(=O)Cc3ccc(C)cc3)ncc2Cl)s1 | 17 µM (active)
N#Cc1c(N)n(CCOC(=O)c2ccc(Cl)cc2)c2nc3ccccc3nc12 | 2.69 µM (active)
CC1=NNC(=O)C1Cc1c(Cl)cccc1Cl (configuration not stated) | 3.71 µM (active)
COc1ccc(C2NC(=S)NC3=C2CCc2ccccc23)cc1OC (configuration not stated) | 22.7 µM (active)
CCCc1[nH]nc2c1C(c1ccc(Br)s1)C(C#N)=C(N)O2 (configuration not stated) | 17.8 µM (active)

Structure (SMILES) | EC50
NC(=O)CC[C@@H]1NC(=O)[C@H](CO)NC(=O)c2cc([N+](=O)[O-])cc(I)c2NCC[C@@H](C(N)=O)NC1=O | 22.5 µM (active)
O=C(c1ccc(Cl)cc1)n1cnc2ccccc21 | 22.1 µM (active)
CC(=O)C12CC(C)=C(C)CC1CC1C3CCC4=CC(=O)CCC4(C)C3CCC12C (configuration not stated) | > 38 µM
O=S(=O)(Nc1ccc(O)c2ccccc12)c1ccc(OC(F)(F)F)cc1 | 0.19 µM (active)
COc1ccc(C2C(C#N)=C(N)Oc3n[nH]c(C)c32)cc1CN1CCN(c2ccc(F)cc2)CC1 (configuration not stated) | 23 µM (active)
O=[N+]([O-])c1c(NCCO)cc(Sc2nc3ccccc3s2)c2nonc12 | 0.766 µM (active)
O=C(CCCN1C(=O)/C(=C/c2ccccc2)SC1=S)Nc1ccc(O)cc1 | > 38 µM
CCCCCCCCc1c(O)nc(-n2[nH]c(C)c(CCO)c2=O)[nH]c1=O | > 38 µM
Cc1ccc(SCC2=NNC(=O)C2)cc1 | 6.33 µM (active)
Cc1[nH][nH]c(=O)c1C(c1ccc2c(c1)OCO2)c1c(C)[nH][nH]c1=O | 0.426 µM (active)
COc1ccc(-c2nnc(SC(=O)N3c4ccccc4Sc4ccccc43)o2)cc1 | 0.551 µM (active)
O=S(=O)(O)Oc1c[nH]c2ccccc12 | 0.78 µM (active)
O=C(CCl)N(Cc1cccc([N+](=O)[O-])c1)c1cccc(Cl)c1 | 3.06 µM (active)
Cc1c(-c2nn(C)c(=O)c3ccccc23)oc2ccc(F)cc2c1=O | 6.81 µM (active)
COc1ccc(C(CCN(Cc2ccc(OC)c(OC)c2)C(=O)CCl)c2ccccc2)cc1 (configuration not stated) | 0.326 µM (active)
COc1ccc(-c2csc(Nc3ccc(O)cc3)n2)cc1 | > 38 µM
Cc1ccccc1C(CC(=O)c1cccs1)C(C#N)C#N (configuration not stated) | 2.18 µM (active)
O=C(Nc1ccccc1)c1nnsc1S(=O)(=O)c1ccc(Cl)cc1 | 11.7 µM (active)
Oc1c(Cl)cc(Cl)c(Cl)c1Cc1c(O)c(Cl)cc(Cl)c1Cl | 7.06 µM (active)
CCOC(=O)C(CC)Sc1ncnc2c1nnn2-c1ccc(F)cc1 (configuration not stated) | > 38 µM
Cc1ccc(CNC(=O)CCN2C(=O)[C@@H]3Cc4ccccc4CN3C2=O)cc1 | > 38 µM
Cc1oc2cc([N+](=O)[O-])c(O)c([N+](=O)[O-])c2c1C(=O)c1ccc(Br)cc1 | 19.5 µM (active)
Cc1cc(C(=O)CCl)c(C)n1CC1COc2ccccc2O1 (configuration not stated) | 37.5 µM (active)
Cc1[nH]n(C)c(=O)c1C(=O)c1c(-c2c(Cl)cccc2Cl)noc1C | 12.1 µM (active)
Oc1ccc(N=Cc2sc3ccccc3c2Cl)cc1 | > 38 µM

Reference: PubChem BioAssay AID434968 (Broad Institute, 2010)
